Molecules are shown by their SMILES. The panel holds about 83,000 compounds, 20% with a hit somewhere; the sample as a whole holds those more often.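 Cells were grown in 96-well plates and exposed to the test compound at a single concentration for 48 hours; results are reported as percent growth, with values below 10 considered active.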 Active and inactive are the calls of the source.

For the experiment, the system named is MCF7 breast. As to the kind of experiment: NCI-60 one-dose screen, 48 h (100 = growth as untreated, 0 = no growth, -100 = all killed). As to conditions: 10 µM unless noted.
For the compound `O=[N+]([O-])c1ccc(Sc2nc(Cl)nc(NC3CCCC3)n2)cc1`, the growth is -84.9% [100 µM] (active).

Turning to `Cc1c(C(N)=O)sc2ncn(CC(=O)NN=C3CCCCC3)c(=O)c12`, the growth was 109% (inactive).

With `CC1=C(O)C(=O)CC1`, the growth is 91.8% (inactive).

In the case of `CCOC(=O)C1C(=O)C=C(c2cc(OC)c(OC)c(OC)c2)CC1c1sc(N(C)Cc2ccccc2)nc1Cl` (stereo not drawn), the growth was 77.4% (inactive).

On to `COc1cc(C2CC(c3ccccc3)=NN2C=O)ccc1Oc1nc2c(c(=O)n(C)c(=O)n2C)n1C` (stereo not drawn), for which the growth was 72.3% (inactive).

Consider `O/N=C1\c2ccccc2-c2ccc(Br)cc21`, for which the growth was 91.1% (inactive).

On to `COc1ccc2c(c1)OC1=C(C(=O)OC1)C2c1cc(OC)c2c(c1)OCCO2` (stereo not drawn), for which the growth is 10.3% (inactive).

Regarding `CN1CCC2(CC1)N=C(SCC(=O)Nc1cnc3ccccc3c1)C(c1ccc(Br)cc1)=N2`, the growth is -42.7% (active).

Regarding `Clc1ccc(C2=NN[C@H](c3cn(-c4ccccc4)nc3-c3ccccc3)C2)cc1`, the growth was 66.2% (inactive).

As for `COc1cc(C)c(Cl)cc1C1=NN(c2ccc(S(N)(=O)=O)cc2)C(/C=C/c2ccccc2)C1` (stereo not drawn), the growth is 23.3% (inactive).

On to `Clc1ccc(-c2cnc3nonc3n2)s1`, for which the growth was 38.7% (inactive).

With `CN1C(=O)NC(Cc2c[nH]c3c(Cl)cccc23)C1=O` (stereo not drawn), the growth is 96.2% (inactive).

As for `COc1ccc(C(=O)N2N=C(c3ccc(F)cc3)CC2c2cn(-c3ccccc3)nc2-c2ccccc2)cc1` (stereo not drawn), the growth was 33.7% (inactive).

Consider `CN(C)c1ccc(C2(Cl)c3ccccc3N(C)c3ccccc32)cc1`, for which the growth is 50.4% (inactive).

On to `CC(=O)c1ccc(Br)c([N+](=O)[O-])c1`, for which the growth was 94.1% (inactive).

For the compound `Cc1ccc(C(=O)CC(=O)C(F)(F)C(F)(F)C(F)(F)F)s1`, the growth was 105% (inactive).

On to `COc1cc2c(cc1OC)-c1cc(OC)c(OC)cc1C(CN(C)C)C2` (stereo not drawn), for which the growth is 62% [100 µM] (inactive).

For the compound `CCOC(=O)C1OC2(CCCC2)OC1C(=O)OCC` (stereo not drawn), the growth was 98.2% (inactive).

In the case of `CCCCCCCCCCCCCCCCCC(=O)[O][Sn]([CH2]CCC)([CH2]CCC)[CH2]CCC`, the growth was -93.1% (active).

As to `FC(F)(F)c1nn[nH]n1`, the growth was 97.3% (inactive).

In the case of `COc1cc(OC)c(Cl)cc1N`, the growth was 95.5% (inactive).

With `O=C1N(Cc2ccccc2Cl)c2ccccc2C12NN=C(c1ccccc1)S2` (stereo not drawn), the growth is 53.5% (inactive).

For `N/C(=N\OC(=O)c1ccccc1)C(Cc1ccccc1)C(=O)NOC(=O)c1ccccc1` (stereo not drawn), the growth is 51.3% (inactive).

Take `Nc1ccc(C2=NNC(=O)Cc3cc4c(cc32)OCCO4)cc1Cl`: the growth is 18.8% (inactive).

With `COc1ccc2nc3ccccc3c(NCc3ccc(Cl)cc3)c2c1`, the growth was -56.4% (active).

In the case of `COC1(OC)C2(Cl)CCC1(Cl)C(Cl)=C2Cl`, the growth was 98% (inactive).

As to `O=C(NCCN1CCCCC1)n1cc(-c2ccncc2)c(-c2ccc(Cl)c(O)c2)n1`, the growth was 91% (inactive).

As for `CC(=O)N1N=C(C2C(=O)N(C)C(=O)N(C)C2=O)CC1c1ccccc1C(=O)O` (stereo not drawn), the growth is 101% (inactive).

In the case of `c1cc(C2CCCCC2)ccc1-c1cnc2nonc2n1`, the growth was 7.11% (active).

In the case of `COc1ccc(-c2nc3c(c(-c4ccc(Cl)cc4)nn3-c3ccccc3)c(-c3ccc(O)cc3)c2C#N)cc1`, the growth was 13.6% (inactive).

Turning to `c1ccc(-c2nnn(-c3ccccc3)n2)cc1`, the growth is 71% (inactive).

Regarding `CC(C)c1nc2ccccc2n1CC(=O)N/N=C/c1cccc(O)c1`, the growth was 105% (inactive).

Turning to `N#Cc1ccc(-c2ccc(-c3cccs3)o2)cc1F`, the growth was 26.4% (inactive).

Consider `CCN1C(=O)N(CC)C2C1NN=c1s/c(=C\c3ccco3)c(=O)n12` (stereo not drawn), for which the growth is 12.1% (inactive).

As for `O=C(O)C(CCc1ccccc1)NCc1ccccc1` (stereo not drawn), the growth is 95.3% (inactive).

Consider `CN1C2CCC1/C(=C\c1ccc(Cl)cc1)C(=O)/C2=C/c1ccc(Cl)cc1`, for which the growth is 22.7% (inactive).

For `Cc1cccc(/C=N/n2c(-c3ccc(Cl)cc3)nc3c(Br)cc(Br)cc3c2=O)c1`, the growth was 36.7% (inactive).

Regarding `ClC1(Cl)C2CCCCCCC21` (stereo not drawn), the growth is 98.5% (inactive).

(Values after PubChem BioAssay (NCI).)
